From PubChem
CF NFkB inh = blocks PAF-induced NF-kB reporter in cystic fibrosis cells; inhibition, % at 5 µM; KKLEB NF-kB-GFP reporter, GFP fluorescence overnight; actives 0.86% (n = 360,000);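 active = at least 50% inhibition at 5 µM, scaled per plate between neutral and stimulator controls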;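 note: PAF is a Pseudomonas aeruginosa culture filtrate used as stimulus; plate controls were PAF-stimulated DMSO wells for no effect and unstimulated DMSO wells for full effect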
HIF-2a block = HIF-2a inhibition; actives 0.72% (n = 360,000); inhibition, % at 18.8 µM; 786-0 RCC cells HIF-2a reporter, luciferase luminescence, overnight;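 active = inhibition of the luminescence signal of 40% or more relative to plate controls, in a single-dose primary screen at 18.75 µM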
Peg3 prom inh = reduces Peg3 promoter-driven luciferase expression in HeLa; HeLa PEG-Prom luciferase reporter, luminescence, overnight; inhibition, % at 20 µM; actives 1.7% (n = 360,000);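 active = inhibition of at least 50% at 20 µM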
TROY NFkB inh = TROY signaling inhibition | Q293 LMP1-TROYcd NF-kB luciferase reporter, 4 h | inhibition, % at 10 µM | actives 0.98% (n = 360,000);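 active = compounds whose plate-normalised and pattern-corrected inhibition of the luciferase reporter signal at the single screening dose is 50% or more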
TWEAK Fn14 block = inhibitors of TWEAK-Fn14 interaction signaling | TWEAK-stimulated Fn14 reporter cells, luciferase luminescence, 8 h | inhibition, % at 10 µM | actives 2% (n = 360,000); in the data active = inhibition above about 50%
KKLEB tox = counter-screen for CF NF-kB inhibitors: cytotoxicity; KKLEB CF airway cells viability, ATPlite luminescence, overnight; hits give low values; cells stimulated with P. aeruginosa culture filtrate; activity change (cytotoxicity), % at 5 µM; actives 0.36% (n = 360,000);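 active = corrected activity change at or below -50% at 5 µM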
The depositor's hits bear a star. Only some compounds are listed: those with a hit (about 4% of all), similar ones and a draw of the others.

Screening Fc1ccc(NC2=NCCCCC2)cc1 returned CF NFkB inh -7.6, HIF-2a block 16.3, Peg3 prom inh 5.8, TROY NFkB inh 1.5, TWEAK Fn14 block 12.4 and KKLEB tox 1.9.
Cc1cccc2sc(N(CCCN(C)C)C(=O)CCc3ccccc3)nc12 was read as CF NFkB inh 21.9, HIF-2a block 10.3, Peg3 prom inh 104.0*, TROY NFkB inh -22.6, TWEAK Fn14 block -20.1 and KKLEB tox -15.1.
For CN(CC(=O)NCCc1ccc(Cl)cc1)S(=O)(=O)c1cccs1 the results were CF NFkB inh -11.3, HIF-2a block -0.4, Peg3 prom inh -25.4, TROY NFkB inh 2.1, TWEAK Fn14 block 5.5 and KKLEB tox -7.4.
For FC(F)(F)c1nnc(-c2ccccc2)nc1N1CCCC1 the results were CF NFkB inh 10.2, HIF-2a block 8.2, Peg3 prom inh 7.0, TROY NFkB inh -0.7, TWEAK Fn14 block 10.4 and KKLEB tox -14.3.
Screening COC1=C(N)C(=O)c2nc(C)ccc2C1=O returned CF NFkB inh 57.3*, HIF-2a block 1.3, Peg3 prom inh 33.6, TROY NFkB inh 5.6, TWEAK Fn14 block 30.8 and KKLEB tox 2.8.
Screening Cc1cc2ncn(/N=C/c3ccc([N+](=O)[O-])s3)c2cc1C returned CF NFkB inh -36.8, HIF-2a block -6.0, Peg3 prom inh 73.3*, TROY NFkB inh -1.0, TWEAK Fn14 block 0.4 and KKLEB tox 4.8.
Screening CS(=O)(=O)Nc1ccc(S(=O)(=O)N2CCCC2)cc1 returned CF NFkB inh -14.2, HIF-2a block 11.1, Peg3 prom inh 1.8, TROY NFkB inh 1.2, TWEAK Fn14 block 13.3 and KKLEB tox 11.5.
Cc1c(Cl)ccc2c(C(=O)NCCN3CCCCC3)cc(-c3ccccn3)nc12 was read as CF NFkB inh 3.1, HIF-2a block -6.3, Peg3 prom inh 68.0*, TROY NFkB inh 9.2, TWEAK Fn14 block -42.8 and KKLEB tox -4.1.
For COC(=O)c1c(NC(=O)C2CC=CCC2C(=O)O)sc2c1CCCCC2 (configuration not stated) the results were CF NFkB inh -25.8, HIF-2a block 1.9, Peg3 prom inh 6.6, TROY NFkB inh 1.9, TWEAK Fn14 block 96.4* and KKLEB tox 5.0.
`COc1ccc(C(C(=O)NCc2ccccc2)N(Cc2ccco2)C(=O)c2snc(C(N)=O)c2N)cc1` (configuration not stated) gave CF NFkB inh 30.2, HIF-2a block 14.0, Peg3 prom inh 45.9, TROY NFkB inh 20.9, TWEAK Fn14 block 20.1 and KKLEB tox 11.5.
Screening CC(=O)Nc1ccc(C2=NNC(=Nc3cccc(S(=O)(=O)N(C)C)c3)SC2)cc1 returned CF NFkB inh 5.5, HIF-2a block 5.0, Peg3 prom inh 15.4, TROY NFkB inh 16.5, TWEAK Fn14 block 62.5* and KKLEB tox 18.2.
For CCOC(=O)c1c(C)oc2c1c(C(c1cccnc1)N1CCOCC1)c(O)c1ccccc12 (configuration not stated) the results were CF NFkB inh 30.3, HIF-2a block 31.8, Peg3 prom inh -160.7, TROY NFkB inh -9.2, TWEAK Fn14 block 98.2* and KKLEB tox -6.8.
`CCOc1ccc(/C=C2\SC(=S)N(CCC(=O)O)C2=O)cc1` gave CF NFkB inh 7.8, HIF-2a block 90.5*, Peg3 prom inh 24.1, TROY NFkB inh 57.8*, TWEAK Fn14 block 86.4* and KKLEB tox 0.2.
Screening COc1ccc(NC(C)=O)cc1S(=O)(=O)Nc1ccc2c(c1)OCCO2 returned CF NFkB inh 7.5, HIF-2a block 14.2, Peg3 prom inh 10.1, TROY NFkB inh 53.4*, TWEAK Fn14 block 56.6* and KKLEB tox 8.6.
Cc1nc2ccccc2n1/N=C/c1ccc([N+](=O)[O-])s1 was read as CF NFkB inh 21.3, HIF-2a block -7.7, Peg3 prom inh 42.6, TROY NFkB inh 4.4, TWEAK Fn14 block 70.4* and KKLEB tox -20.3.
For O=C(NCCN1C(=O)S/C(=C\c2ccc(Cl)c(Cl)c2)C1=O)c1ccc2c(c1)C(=O)N(Cc1ccncc1)C2=O the results were CF NFkB inh -4.4, HIF-2a block -14.8, Peg3 prom inh -7.1, TROY NFkB inh -23.4, TWEAK Fn14 block 58.1* and KKLEB tox 8.7.
`CCN(CC)C(=O)C1CC(=O)OC12CCCCC2` (configuration not stated) gave CF NFkB inh 8.3, HIF-2a block 14.0, Peg3 prom inh 5.5, TROY NFkB inh -0.6, TWEAK Fn14 block -7.5 and KKLEB tox -2.1.
COc1ccc(N(C)C(=O)c2cc3c(s2)-c2ccc(Cl)cc2S(=O)(=O)C3)c(OC)c1 was read as CF NFkB inh 4.4, HIF-2a block 17.4, Peg3 prom inh -0.8, TROY NFkB inh 31.5, TWEAK Fn14 block 71.4* and KKLEB tox -11.8.
Screening CCc1nc2c(OCc3cc(Cl)cc(Cl)c3)cccn2c1N(C=O)Cc1ccccc1 returned CF NFkB inh 8.7, HIF-2a block -13.1, Peg3 prom inh 37.6, TROY NFkB inh 14.2, TWEAK Fn14 block 13.8 and KKLEB tox -5.3.
`Cc1sc2ncnc(N3CCC(C(=O)Nc4ccccc4C(C)(C)C)CC3)c2c1C` gave CF NFkB inh 67.9*, HIF-2a block 14.9, Peg3 prom inh 7.6, TROY NFkB inh 53.4*, TWEAK Fn14 block 74.4* and KKLEB tox -22.3.
For CC(C)COc1ccc(-c2nnc(-c3ccncc3)o2)cc1 the results were CF NFkB inh -20.8, HIF-2a block -204.9, Peg3 prom inh -262.1, TROY NFkB inh -3.4, TWEAK Fn14 block 19.8 and KKLEB tox 7.0.
O=C(NNS(=O)(=O)c1ccc(F)cc1)c1ccc(O)cc1 was read as CF NFkB inh -8.1, HIF-2a block 25.4, Peg3 prom inh -0.5, TROY NFkB inh 6.3, TWEAK Fn14 block 62.5* and KKLEB tox 13.4.
For O=C(Cn1c2ccccc2c(=O)c2ccccc21)N/N=C/c1ccc(N2CCCC2)c([N+](=O)[O-])c1 the results were CF NFkB inh -9.3, HIF-2a block 0.6, Peg3 prom inh 91.4*, TROY NFkB inh 35.0, TWEAK Fn14 block 64.6* and KKLEB tox -0.6.
For COc1ccc(CNCC(O)COc2ccc(C(C)(C)c3ccccc3)cc2)cc1 (configuration not stated) the results were CF NFkB inh 21.5, HIF-2a block 10.2, Peg3 prom inh 74.5*, TROY NFkB inh 6.2, TWEAK Fn14 block -26.8 and KKLEB tox -6.4.
For CC(C)Oc1ccc(CNC(=O)CC(c2ccccc2)c2cc(Cl)ccc2O)cc1 (configuration not stated) the results were CF NFkB inh 7.1, HIF-2a block 7.2, Peg3 prom inh 33.8, TROY NFkB inh 56.2*, TWEAK Fn14 block 47.3 and KKLEB tox -10.7.
Screening O=C(c1ccc(Cl)cc1)c1c[nH]c(C(=O)C(Cl)(Cl)Cl)c1 returned CF NFkB inh -3.2, HIF-2a block -7.0, Peg3 prom inh 58.4*, TROY NFkB inh -0.1, TWEAK Fn14 block 0.1 and KKLEB tox 2.1.
`O=C(c1ccc(CS(=O)(=O)c2c(Cl)cccc2Cl)o1)N1CCN(c2ccccn2)CC1` gave CF NFkB inh 0.9, HIF-2a block -0.8, Peg3 prom inh 8.9, TROY NFkB inh 5.4, TWEAK Fn14 block -2.5 and KKLEB tox -2.1.
